Data taken from PubChem BioAssay (EPA / NIEHS).
Values joined by “and” are separate entries in the source; they are usually repeats but may differ in a detail not shown here. Equal values may be shown once. Active and inactive are the calls of the source. The calls were made as follows: active = hit-call score of the fitted dose curve at least 0.9, where 1 is the maximum; inactive = score below 0.9.

target: Cellular tumor antigen p53 (Homo sapiens) (UniProt P04637); assay: ATG_p53_CIS: Attagene CIS-FACTORIAL HepG2 Assay for human p53 Transcription Factor (AID 2282994); conditions: HepG2 p53 cis-element reporter, Attagene mRNA; actives raise or lower the signal
In short: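 Multiplexed reporter mRNA assay in human HepG2 liver cells; cis-regulated units report endogenous factor activity. Values come from bidirectional curve fitting against DMSO negative control after 24 h treatment.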

Cellular tumor antigen p53 (Homo sapiens), sequence (P04637 whole entry, looked up): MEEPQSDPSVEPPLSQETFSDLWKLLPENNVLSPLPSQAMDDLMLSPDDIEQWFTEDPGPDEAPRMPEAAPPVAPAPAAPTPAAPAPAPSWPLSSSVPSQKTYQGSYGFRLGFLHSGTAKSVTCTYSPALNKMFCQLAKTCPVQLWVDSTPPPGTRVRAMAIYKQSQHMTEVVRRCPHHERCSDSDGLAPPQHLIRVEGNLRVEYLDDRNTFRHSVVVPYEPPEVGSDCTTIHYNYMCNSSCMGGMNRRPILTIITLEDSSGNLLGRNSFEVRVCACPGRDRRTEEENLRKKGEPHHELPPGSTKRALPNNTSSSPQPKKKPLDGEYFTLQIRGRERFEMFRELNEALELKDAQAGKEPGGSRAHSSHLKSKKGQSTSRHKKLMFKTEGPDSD

Compound	AC50	outcome
OC(Cc1ccccc1Cl)(Cn1cncn1)C1(Cl)CC1 (stereo not drawn)	30 µM (active)	
O=S(=O)(C(Cl)(Cl)Cl)C(Cl)(Cl)Cl	15.1 µM (active)	
Cc1cc(Cl)ccc1OC(C)C(=O)O (stereo not drawn)		inactive
O=C(Cc1ccccc1)OCCc1ccccc1		inactive
CCOP(=S)(OCC)OP(=S)(OCC)OCC		inactive
O=[N+]([O-])c1ccc(Nc2ccccc2)cc1		inactive
C[C@]12CC[C@@H](O)C[C@@H]1CC[C@@H]1[C@@H]2CC[C@]2(C)C(=O)CC[C@@H]12		inactive
Oc1cccc(-c2ccccc2)c1		inactive
NC(=O)CCl		inactive
O=c1oc2ccccc2c(O)c1C(CC(O)c1ccc(-c2ccc(Br)cc2)cc1)c1ccccc1 (stereo not drawn)	53.2 µM (active) and 21.3 µM (active)	
C#CCOC(=O)/C=C(C)/C=C/CC(C)CCCC(C)C (stereo not drawn)		inactive
CCCCCCCCCCCCN(C)C	33.4 µM (active)	
CCOC(=O)CCN(SN(C)C(=O)Oc1cccc2c1OC(C)(C)C2)C(C)C		inactive
Cc1ccccc1OP(=O)(Oc1ccccc1C)Oc1ccccc1C		inactive
O=S(=O)(c1ccc(Cl)cc1)c1cc(Cl)c(Cl)cc1Cl		inactive
N#CCCC(Br)(C#N)CBr (stereo not drawn)	52.8 µM (active)	
CCOC(=O)CC(=O)CCl	148 µM (active)	
O=C1C=CC(=O)c2ccccc21		inactive
CC(C)(COCC1CO1)COCC1CO1 (stereo not drawn)		inactive

Compound	AC50	outcome
Oc1ccc(Cc2ccc(O)cc2)cc1		inactive
CC(C=O)Cc1ccc2c(c1)OCO2 (stereo not drawn)		inactive
Nc1c(Oc2ccccc2)cc(O)c2c1C(=O)c1ccccc1C2=O		inactive
CC(C)(C)c1cc([N+](=O)[O-])cc(C(C)(C)C)c1O		inactive
Oc1c(Cl)cc(Cl)cc1Cl		inactive
[Cl][Sn]([c]1ccccc1)([c]1ccccc1)[c]1ccccc1	0.167 µM (active)	
CC1(C)[C@H](C(=O)O[C@H](C#N)c2cccc(Oc3ccccc3)c2)[C@@H]1/C=C(\Cl)C(F)(F)F		inactive
Cc1ccc(OP(=O)(Oc2ccc(C)cc2C)Oc2ccc(C)cc2C)c(C)c1		inactive
O=[N+]([O-])c1cccc2ccccc12		inactive
Cc1ccc2nc3sc(=O)sc3nc2c1		inactive
c1ccc(-c2cccc(-c3ccccc3)c2)cc1		inactive
CCC(C)(C#N)N=NC(C)(C#N)CC (stereo not drawn)		inactive
CCN(CC)C(=O)C(Cl)=C(C)OP(=O)(OC)OC		inactive
CCOP(=O)(OCC)OC(=CCl)c1ccc(Cl)cc1Cl		inactive
Cc1cccc(OP(=O)(Oc2cccc(C)c2)Oc2cccc(C)c2)c1		inactive
OCCCCO		inactive
Cc1ccccc1OP(=O)(Oc1ccccc1)Oc1ccccc1		inactive
COCC(=O)N(c1c(C)cccc1C)[C@H](C)C(=O)OC		inactive
CCCCOC(=O)COC(=O)c1ccccc1C(=O)OCCCC		inactive
